Data as given in PubChem BioAssay (EPA / NIEHS).
Some structures have more than one record in an assay (separate samples or runs), and their calls can disagree. Active and inactive are the calls of the source. Rule for the calls: active = hit-call score of the fitted dose curve at least 0.9, where 1 is the maximum; inactive = score below 0.9.

Legend:
[1] = CEETOX_H295R_OHPROG: CeeTox H295R High-throughput Steroidogenesis Assay for OH-Progesterone (OHPROG) (AID 2283435); settings: actives raise or lower the signal;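 for AC50: human adrenal H295R cells primed 48 h with 10 µM forskolin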
How it was run: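 H295R adrenal cells prestimulated 48 h with 10 uM forskolin, then exposed 48 h to chemical (0.1% DMSO final). 17alpha-hydroxyprogesterone in medium quantified by HPLC-MS/MS; bidirectional fit versus DMSO, with MTT viability measured in the same wells.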

[2] = CEETOX_H295R_CORTIC: CeeTox H295R High-throughput Steroidogenesis Assay for Corticosterone (CORTIC) (AID 2283437); settings: actives raise or lower the signal;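 note: corticosterone secreted into medium quantified by mass spectrometry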;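 for AC50: human H295R adrenal cells prestimulated with forskolin before chemical exposure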
How it was run: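 H295R cells were prestimulated 48 h with 10 uM forskolin, then exposed 48 h to test chemical in 0.1% DMSO. Medium corticosterone was MTBE-extracted and quantified by HPLC-MS/MS; bidirectional fit versus DMSO baseline.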

[3] = CEETOX_H295R_CORTISOL: CeeTox H295R High-throughput Steroidogenesis Assay for Cortisol (AID 2283438); settings: actives raise or lower the signal;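 note: cortisol secreted into medium quantified by LC-MS/MS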
How it was run: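 Forskolin-primed H295R cells (10 uM, 48 h) treated 48 h with test chemical in 0.1% DMSO. Cortisol in medium quantified by MTBE extraction and HPLC-MS/MS; bidirectional fit vs DMSO, MTT viability in same wells.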

[4] = CEETOX_H295R_DOC: CeeTox H295R High-throughput Steroidogenesis Assay for DOC (AID 2283439); settings: actives raise or lower the signal
How it was run: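 H295R cells prestimulated 48 h with 10 uM forskolin, then exposed 48 h to test chemical (0.1% DMSO final). Medium 11-deoxycorticosterone measured by HPLC-MS/MS after MTBE extraction; bidirectional fit vs DMSO, viability checked by MTT in same wells.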

[5] = CEETOX_H295R_ESTRADIOL: CeeTox H295R High-throughput Steroidogenesis Assay for Estradiol (AID 2283440); settings: actives raise or lower the signal;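 note: estradiol secreted into medium quantified by LC-MS/MS after dansyl derivatisation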
How it was run: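 Following OECD 456 with minor changes, H295R cells received 10 uM forskolin for 48 h and then test chemical for 48 h. Hormone output was read by HPLC-MS/MS, with cytotoxic concentrations diluted until MTT viability reached ≥70%.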

[6] = CEETOX_H295R_ESTRONE: CeeTox H295R High-throughput Steroidogenesis Assay for Estrone (AID 2283441); settings: actives raise or lower the signal;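 note: estrone secreted into medium measured by LC-MS/MS after dansyl derivatization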;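 for AC50: human adrenal H295R cells prestimulated with forskolin for two days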
How it was run: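 H295R cells prestimulated 48 h with 10 uM forskolin, then exposed 48 h to chemicals in 0.1% DMSO final; estrone in medium extracted with MTBE, dansyl-derivatized, quantified by HPLC-MS/MS; bidirectional fitting versus DMSO, viability by MTT.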

[7] = CEETOX_H295R_PROG: CeeTox H295R High-throughput Steroidogenesis Assay for Progesterone (PROG) (AID 2283442); settings: actives raise or lower the signal;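 for AC50: human H295R adrenal cells primed with 10 µM forskolin before dosing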
How it was run: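 Adrenal H295R line, forskolin-stimulated (10 uM, 48 h) before dosing. 48 h exposure, 0.1% DMSO vehicle. Secreted progesterone by reverse-phase HPLC with ESI+ MS/MS quantification; DMSO-normalised bidirectional curve fit.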

[8] = read-out: Tumor necrosis factor receptor superfamily member 6 (Homo sapiens) (UniProt P25445); test: LTEA_HepaRG_FAS: Life Technologies and Expression Analysis (LTEA) Assay for Fas cell surface death receptor (FAS) using HepaRG (AID 2283447); settings: mRNA level, 48 h; actives raise or lower the signal
How it was run: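 Differentiated human HepaRG cells, pre-cultured 48 h, were exposed in duplicate for 48 h to 8-point half-log concentrations (top 100 uM, 0.5% DMSO) in serum-free induction medium; FAS mRNA measured by qRT-PCR, normalized to ACTB/GAPDH/POLR2A, bidirectional fit versus DMSO.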

[9] = read-out: Fatty acid synthase (Homo sapiens) (UniProt P49327); test: LTEA_HepaRG_FASN: Life Technologies and Expression Analysis (LTEA) Assay for Fatty Acid Synthase (FASN) using HepaRG (AID 2283448); settings: mRNA level, 48 h; actives raise or lower the signal
How it was run: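 Differentiated HepaRG cells in serum-free induction medium exposed 48 h in duplicate to eight half-log concentrations, top 100 uM, 0.5% DMSO. FASN mRNA by qRT-PCR normalised to ACTB, GAPDH, POLR2A; bidirectional fit versus DMSO.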

[10] = CEETOX_H295R_ANDR: CeeTox H295R High-throughput Steroidogenesis Assay for Androstenedione (ANDR) (AID 2283436); settings: actives raise or lower the signal
How it was run: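 H295R human adrenal cells (passages ≤10) were exposed to test chemicals for 48 h; androstenedione in medium was MTBE-extracted and quantified by HPLC-MS/MS against a 7-point standard curve. Bidirectional fitting used DMSO as baseline.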

Fatty acid synthase (Homo sapiens), sequence (P49327 whole entry, looked up): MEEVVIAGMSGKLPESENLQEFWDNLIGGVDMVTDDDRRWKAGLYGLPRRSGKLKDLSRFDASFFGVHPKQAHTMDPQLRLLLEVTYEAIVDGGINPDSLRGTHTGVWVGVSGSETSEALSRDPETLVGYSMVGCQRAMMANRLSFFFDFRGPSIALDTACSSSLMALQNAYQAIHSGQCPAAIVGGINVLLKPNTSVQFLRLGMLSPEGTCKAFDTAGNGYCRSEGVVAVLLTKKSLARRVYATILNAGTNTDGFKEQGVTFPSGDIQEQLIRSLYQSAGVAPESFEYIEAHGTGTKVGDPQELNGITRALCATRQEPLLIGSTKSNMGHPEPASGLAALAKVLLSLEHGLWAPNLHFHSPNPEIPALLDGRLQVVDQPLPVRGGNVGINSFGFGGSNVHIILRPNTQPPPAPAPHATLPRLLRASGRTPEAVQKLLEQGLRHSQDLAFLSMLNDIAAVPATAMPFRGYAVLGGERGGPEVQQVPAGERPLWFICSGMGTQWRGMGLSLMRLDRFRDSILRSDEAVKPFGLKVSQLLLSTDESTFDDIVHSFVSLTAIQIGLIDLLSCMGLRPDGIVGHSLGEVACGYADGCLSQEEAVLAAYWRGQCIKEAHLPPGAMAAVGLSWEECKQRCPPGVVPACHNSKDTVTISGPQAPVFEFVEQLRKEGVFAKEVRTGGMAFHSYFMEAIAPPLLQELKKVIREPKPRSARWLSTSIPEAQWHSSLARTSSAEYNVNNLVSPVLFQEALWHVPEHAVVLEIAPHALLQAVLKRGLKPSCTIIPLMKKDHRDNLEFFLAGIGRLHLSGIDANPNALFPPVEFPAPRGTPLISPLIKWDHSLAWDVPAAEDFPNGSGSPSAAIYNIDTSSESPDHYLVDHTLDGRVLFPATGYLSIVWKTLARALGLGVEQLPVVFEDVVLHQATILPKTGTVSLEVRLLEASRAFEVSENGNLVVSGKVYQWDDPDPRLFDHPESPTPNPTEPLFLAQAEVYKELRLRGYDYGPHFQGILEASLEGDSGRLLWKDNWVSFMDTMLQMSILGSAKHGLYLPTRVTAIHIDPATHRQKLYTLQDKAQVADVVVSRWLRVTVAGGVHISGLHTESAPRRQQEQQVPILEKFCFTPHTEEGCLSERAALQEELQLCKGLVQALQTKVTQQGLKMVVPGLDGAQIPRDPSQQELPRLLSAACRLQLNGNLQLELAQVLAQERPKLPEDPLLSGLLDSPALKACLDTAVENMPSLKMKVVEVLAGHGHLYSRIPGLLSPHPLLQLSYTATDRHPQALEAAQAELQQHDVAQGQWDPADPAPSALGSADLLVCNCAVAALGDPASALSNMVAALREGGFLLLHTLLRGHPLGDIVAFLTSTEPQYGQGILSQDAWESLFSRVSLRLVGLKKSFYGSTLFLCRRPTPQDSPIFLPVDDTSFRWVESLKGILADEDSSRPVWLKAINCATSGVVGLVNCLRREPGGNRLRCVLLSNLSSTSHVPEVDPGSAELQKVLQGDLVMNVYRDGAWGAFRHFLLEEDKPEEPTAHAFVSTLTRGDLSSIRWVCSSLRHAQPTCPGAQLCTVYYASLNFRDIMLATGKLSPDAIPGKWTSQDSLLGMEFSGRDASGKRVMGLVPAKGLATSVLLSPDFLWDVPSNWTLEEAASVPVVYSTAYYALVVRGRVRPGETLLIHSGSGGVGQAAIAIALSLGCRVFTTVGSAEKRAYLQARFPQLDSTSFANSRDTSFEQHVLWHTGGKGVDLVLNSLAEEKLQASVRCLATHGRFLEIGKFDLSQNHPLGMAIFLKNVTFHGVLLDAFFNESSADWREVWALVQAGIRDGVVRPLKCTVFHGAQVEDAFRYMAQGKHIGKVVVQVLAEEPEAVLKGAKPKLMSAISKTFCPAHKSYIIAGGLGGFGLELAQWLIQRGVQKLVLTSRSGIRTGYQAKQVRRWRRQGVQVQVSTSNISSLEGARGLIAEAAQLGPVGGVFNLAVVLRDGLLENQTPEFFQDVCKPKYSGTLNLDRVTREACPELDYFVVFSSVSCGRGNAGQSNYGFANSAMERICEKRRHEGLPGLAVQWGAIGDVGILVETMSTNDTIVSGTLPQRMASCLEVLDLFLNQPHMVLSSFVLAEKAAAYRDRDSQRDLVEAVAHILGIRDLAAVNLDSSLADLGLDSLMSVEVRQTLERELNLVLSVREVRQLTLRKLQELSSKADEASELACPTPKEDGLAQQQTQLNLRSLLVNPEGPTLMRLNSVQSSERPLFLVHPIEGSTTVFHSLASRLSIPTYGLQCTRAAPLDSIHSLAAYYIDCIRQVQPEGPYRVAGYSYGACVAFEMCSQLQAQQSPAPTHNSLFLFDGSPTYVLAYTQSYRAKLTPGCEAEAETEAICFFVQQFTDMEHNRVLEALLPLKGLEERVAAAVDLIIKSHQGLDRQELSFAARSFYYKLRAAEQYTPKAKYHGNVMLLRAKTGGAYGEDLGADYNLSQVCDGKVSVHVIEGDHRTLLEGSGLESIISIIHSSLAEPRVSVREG

Cc1c(F)c(F)c(COC(=O)C2C(/C=C(\Cl)C(F)(F)F)C2(C)C)c(F)c1F (stereo not drawn)
outcome [1]: inactive | outcome [2]: inactive | outcome [3]: inactive | outcome [4]: inactive | outcome [5]: inactive | outcome [6]: inactive | outcome [7]: inactive | outcome [8]: inactive | outcome [9]: inactive

CCOC(=O)C(Cl)Cc1cc(-n2nc(C)n(C(F)F)c2=O)c(F)cc1Cl (stereo not drawn)
AC50 [1]: 50 µM (active) | outcome [2]: inactive | outcome [3]: inactive | AC50 [4]: 17.2 µM (active) | outcome [5]: inactive | outcome [6]: inactive | outcome [7]: inactive | outcome [8]: inactive | outcome [9]: inactive

C=CC1(C)OC(=O)N(c2cc(Cl)cc(Cl)c2)C1=O (stereo not drawn)
AC50 [1]: 22.6 µM (active) | outcome [2]: inactive | outcome [3]: inactive | AC50 [4]: 11.3 µM (active) | outcome [5]: inactive | outcome [6]: inactive | AC50 [7]: 17.5 µM (active) | outcome [8]: inactive | outcome [9]: inactive

CCOc1cc(Oc2ccc(C(F)(F)F)cc2Cl)ccc1[N+](=O)[O-]
outcome [1]: inactive | outcome [2]: inactive | outcome [3]: inactive | outcome [4]: inactive | AC50 [5]: 1.78 µM (active) | AC50 [6]: 3.32 µM (active) | outcome [7]: inactive | AC50 [8]: 14.4 µM (active) | AC50 [9]: 32 µM (active)

CCCCNC(=O)n1c(NC(=O)OC)nc2ccccc21
outcome [1]: inactive | outcome [10]: inactive | outcome [2]: inactive | outcome [3]: inactive | outcome [4]: inactive | outcome [5]: inactive | outcome [6]: inactive | outcome [7]: inactive | outcome [8]: inactive | outcome [9]: inactive

COP(N)(=O)SC (stereo not drawn)
outcome [8]: inactive | outcome [9]: inactive

CNC(=S)S
outcome [1]: inactive | outcome [2]: inactive | outcome [3]: inactive | outcome [4]: inactive | outcome [5]: inactive | outcome [6]: inactive | outcome [7]: inactive | outcome [8]: inactive | outcome [9]: inactive

CCON=C(CC)C1=C(O)CC(c2c(C)cc(C)cc2C)CC1=O (stereo not drawn)
outcome [1]: inactive | outcome [10]: inactive | outcome [2]: inactive | outcome [3]: inactive | outcome [4]: inactive | outcome [7]: inactive | outcome [8]: inactive | AC50 [9]: 50 µM (active)

CCOC(=O)CC(SP(=S)(OC)OC)C(=O)OCC (stereo not drawn)
AC50 [1]: 25.8 µM (active) | outcome [10]: inactive | outcome [2]: inactive | outcome [3]: inactive | outcome [4]: inactive | AC50 [7]: 21 µM (active) | outcome [8]: inactive

CCCC1COC(Cn2cncn2)(c2ccc(Cl)cc2Cl)O1 (stereo not drawn)
outcome [1]: inactive | outcome [10]: inactive | AC50 [2]: 0.357 µM (active) | AC50 [3]: 0.323 µM (active) | outcome [4]: inactive | outcome [7]: inactive | AC50 [8]: 72 µM (active) | AC50 [9]: 83.3 µM (active)

C=CCC1=C(C)C(OC(=O)C2C(C=C(C)C)C2(C)C)CC1=O (stereo not drawn)
outcome [1]: inactive | outcome [2]: inactive | outcome [3]: inactive | outcome [4]: inactive | outcome [7]: inactive | outcome [8]: inactive | outcome [9]: inactive

CN(C)C(=S)SSC(=S)N(C)C
outcome [8]: inactive | outcome [9]: inactive

CC(C)Oc1cc(-n2nc(C(C)(C)C)oc2=O)c(Cl)cc1Cl
outcome [1]: inactive | outcome [10]: inactive | outcome [2]: inactive | outcome [3]: inactive | outcome [4]: inactive | outcome [5]: inactive | outcome [6]: inactive | outcome [7]: inactive | outcome [8]: inactive | outcome [9]: inactive

CON(C)C(=O)Nc1ccc(Cl)c(Cl)c1
outcome [1]: inactive | outcome [2]: inactive | outcome [3]: inactive | outcome [4]: inactive | outcome [7]: inactive | outcome [8]: inactive | AC50 [9]: 4.86 µM (active)

CCNc1nc(Cl)nc(NC(C)C)n1
outcome [1]: inactive | outcome [2]: inactive | outcome [3]: inactive | outcome [4]: inactive | outcome [5]: inactive | AC50 [6]: 1.35 µM (active) | outcome [7]: inactive | outcome [8]: inactive | outcome [9]: inactive

N#CC(CCc1ccc(Cl)cc1)(Cn1cncn1)c1ccccc1 (stereo not drawn)
AC50 [1]: 0.36 µM (active) | outcome [10]: inactive | outcome [2]: inactive | AC50 [3]: 0.386 µM (active) | outcome [4]: inactive | outcome [5]: inactive | outcome [6]: inactive | AC50 [7]: 0.627 µM (active) | AC50 [8]: 76.1 µM (active) | AC50 [9]: 91.1 µM (active)

O=C(O)COc1nc(Cl)c(Cl)cc1Cl
outcome [8]: inactive | outcome [9]: inactive

Cc1cc(Cl)ccc1OCC(=O)O
outcome [1]: inactive | outcome [10]: inactive | outcome [2]: inactive | outcome [3]: inactive | outcome [4]: inactive | outcome [7]: inactive | outcome [8]: inactive | outcome [9]: inactive

CC1COC(Cn2cncn2)(c2ccc(Oc3ccc(Cl)cc3)cc2Cl)O1 (stereo not drawn)
AC50 [1]: 0.5 µM (active) | outcome [2]: inactive | AC50 [3]: 0.372 µM (active) | AC50 [4]: 0.334 µM (active) | outcome [5]: inactive | outcome [6]: inactive | outcome [7]: inactive | AC50 [8]: 17.9 µM (active) | AC50 [9]: 29.7 µM (active)

CCNc1nc(Cl)nc(NCC)n1
outcome [1]: inactive | outcome [2]: inactive | outcome [3]: inactive | outcome [4]: inactive | outcome [5]: inactive | AC50 [6]: 8.07 µM (active) | outcome [7]: inactive | outcome [8]: inactive | outcome [9]: inactive

COc1nc(NC(C)C)nc(NC(C)C)n1
outcome [1]: inactive | outcome [2]: inactive | outcome [3]: inactive | outcome [4]: inactive | AC50 [5]: 6.99 µM (active) | AC50 [6]: 3.8 µM (active) | outcome [7]: inactive | outcome [8]: inactive | outcome [9]: inactive

CCOP(=S)(OCC)SCn1c(=O)oc2cc(Cl)ccc21
outcome [1]: inactive | AC50 [2]: 1.14 µM (active) | outcome [3]: inactive | AC50 [4]: 1.36 µM (active) | AC50 [5]: 1.23 µM (active) | AC50 [6]: 1.62 µM (active) | AC50 [7]: 3.23 µM (active) | outcome [8]: inactive | outcome [9]: inactive

Oc1ccccc1-c1ccccc1
AC50 [1]: 71.8 µM (active) | outcome [1]: inactive | AC50 [5]: 32 µM (active) | outcome [5]: inactive | AC50 [6]: 50 µM (active) | outcome [6]: inactive | AC50 [7]: 50 µM (active) | outcome [7]: inactive | outcome [8]: inactive | outcome [9]: inactive

COP(=S)(OC)Oc1nc(Cl)c(Cl)cc1Cl
outcome [2]: inactive | outcome [3]: inactive | outcome [4]: inactive | outcome [5]: inactive | outcome [6]: inactive | outcome [8]: inactive | outcome [9]: inactive
